# An excerpt weighted towards active compounds, which were near 4.8% of everything screened.
# ATXN2 expr inh – reduces ATXN2 reporter expression in HEK-293 cells | HEK-293 ATXN2-luciferase reporter, luminescence, 24 h | Potency, µM (series often up to 57 µM), inactives show at the highest dose activity change, negative = inhibition, actives largely listed as inhibitors | 360,000 tested, 0.72% active | AID 1745845; also: potency is read from the fitted curve at half-maximal effect; % is scaled to controls: 0 for no effect and ±100 for the full control effect; nearly all actives have a fitted effect of over 55% in size
#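 qHTS (up to 57 uM final) was run with 24 h compound exposure of reporter cells at 37 °C. Each well was multiplexed: SteadyGlo luminescence measured ATXN2-luciferase expression after a fluorogenic Gly-Phe-AFC viability readout (25 uM final).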
# S2 tox – cell viability loss in ATXN counter-screen; S2 cells (HEK-293 line with an ATXN2-luciferase reporter) viability, CellTiter-Fluor protease fluorescence, 24 h; Potency, µM (titrated, usually from 56.7 µM), hits mostly cytotoxic; 400,000 tested, 0.49% active; AID 651635; also: potency is read from the fitted curve at half-maximal effect; nearly all actives have a fitted effect of over 40% in size
# TGFb SMAD3 inh – TGF-b pathway inhibition | HepG2 CAGA-GFP TGF-b/SMAD3 reporter, GFP fluorescence, 18 h; TGF-beta stimulated, 500 pg/mL final | Potency, µM (highest dose often 46.1 µM), without a hit: at the highest dose activity, negative = inhibition, most hits filed as inhibitors | AID 588855 | 410,000 tested, 1.2% active; also: potency is read from the fitted curve at half-maximal effect; % is scaled to controls: 0 for no effect and ±100 for the full control effect; nearly all actives have a fitted effect of over 65% in size
#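 Cell-based qHTS in HEPG2 carrying a CAGA-GFP Smad reporter; compounds added before 500 pg/mL final TGF-beta, 18 h incubation at 37 degrees C, GFP fluorescence quantified per cell by imaging cytometry.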
# DRD3 agonist – activates the human D3 dopamine receptor. max activation, %. D3R DiscoveRx beta-arrestin cells, luminescence, 90 min. 410,000 tested, 0.58% active. AID 652048; in the data active = max activation above about 30%; also: 0% is about no effect
# Target sequence (P35462 whole entry, looked up): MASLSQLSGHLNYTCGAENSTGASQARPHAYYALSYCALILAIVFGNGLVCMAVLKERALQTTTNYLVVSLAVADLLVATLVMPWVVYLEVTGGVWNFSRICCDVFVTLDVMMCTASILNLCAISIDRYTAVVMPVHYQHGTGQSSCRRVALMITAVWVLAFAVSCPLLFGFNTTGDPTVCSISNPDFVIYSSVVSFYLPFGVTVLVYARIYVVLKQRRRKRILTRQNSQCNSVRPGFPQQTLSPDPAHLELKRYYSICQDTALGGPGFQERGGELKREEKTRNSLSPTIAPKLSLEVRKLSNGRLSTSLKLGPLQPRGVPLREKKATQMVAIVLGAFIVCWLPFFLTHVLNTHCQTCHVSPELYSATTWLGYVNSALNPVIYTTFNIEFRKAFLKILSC
#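 Agonist-mode cell screen: cells plated at 1500/well and incubated overnight at 37 °C, then exposed to library compounds for 90 min at 37 °C. Detection reagent was added for 30–60 min at room temperature, and luminescence was read.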
# DRD3 antagonist – blocks the human D3 dopamine receptor. 360,000 tested, 2.5% active. AID 652054. max response, negative = inhibition, %. D3R cells, DiscoveRx beta-arrestin luminescence, antagonist mode; stronger effect = lower value. P35462; in the data active = max response below about -50%; inconclusive = no clear call, values can overlap the other calls; also: % is scaled to controls: 0 for no effect and ±100 for the full control effect
#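 Cells expressing the human receptor were seeded at 1500 cells/well, incubated overnight at 37 degrees C in 5% CO2, then exposed to library compounds with dopamine controls for 90 minutes at 37 degrees C before luminescent detection.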
# HepG2 tox – kills HepG2 cells in TGF-b inhibitor counter-screen | HepG2 CAGA-GFP viability, ATP luminescence, 18 h | Potency, µM (titrated, usually from 46.1 µM), for the others: top-dose activity change, negative = cytotoxicity, most hits filed as cytotoxic | 410,000 tested, 0.76% active | AID 588856; also: potency is read from the fitted curve at half-maximal effect
#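 CellTiter-Glo luminescence gave cytotoxicity after 18 hours at 37 degrees C. The cells were HepG2 CAGA-GFP in 1% FBS DMEM, stimulated with 500 pg/mL TGF-beta after compound addition. %Activity was normalised to no-cell wells (complete cell-killing) and DMSO (no toxicity), and curves were fitted and classified.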
# An asterisk follows results filed as active; i = inactive; u = inconclusive; x = not tested or not shown; ! = not active in a repeat. Unless noted, calls follow the shape of the dose curve; as a rule, active = well fitted curve in the direction sought with a large enough effect; inconclusive = small, poorly fitted or top-dose-only effect, or another doubt; inactive = no such curve, though single readings can be large; an effect the other way counts as inactive or inconclusive.
SMILES,ATXN2 expr inh,S2 tox,TGFb SMAD3 inh,DRD3 agonist,DRD3 antagonist,HepG2 tox
Cc1ccc(-c2noc(CN(C3CCCCC3)S(=O)(=O)c3ccc(F)cc3)n2)cc1,x,x,-18.6%,7.7,x,-15.6%
COC(=O)c1ccc(Cn2c(=O)cc(C)c3c(C)nn(C)c32)cc1,-6.6%,i,-5.1%,36.9*,x,2.8%
COC(Cn1c2c(c3cc(C)ccc31)CCCC2NCc1ccccc1)OC (stereo not given),x,i,-20.9%,-19.2,-76.4*,-33.4%
CC1(c2nnc(-c3ccccc3)o2)CC(c2ccc(Cl)cc2)=NO1 (stereo not given),-4.7%,i,-13.0%,43.4*,46.2,-11.1%
CCCS(=O)(=O)Nc1cc(-c2cn3cccc(C)c3n2)ccc1C,36.7%,i,-14.1%,-14.4,x,-9.8%
CCN(c1cccc(C(F)(F)F)c1)S(=O)(=O)c1ccc2c(c1)CCN2C(C)=O,u,i,-3.9%,0.2,-61.8*,-3.1%
O=C(COC(=O)c1ccccc1OCc1cccc(Br)c1)Nc1ccc(Br)cc1,x,x,-1.4%,x,x,1.9%
O=[N+]([O-])c1ccc(N2CCN(Cc3ccccc3)CC2)s1,5.2%,i,-5.8%,-8.8,-65.7*,-13.1%
CN(C)CC(C)(O)c1ccc2c(c1)CN(Cc1cccn1-c1cccnc1)CCO2 (stereo not given),x,i,x,x,x,x
Cc1ccc(-c2csc3ncnc(N4CCN(Cc5ccccc5)CC4)c23)cc1,x,i,0.4%,-15.9,38.7,-8.6%
Cn1nnnc1N=N/C(=N/Nc1ccccc1)c1ccccc1,2.51µM*,8.91µM*,-8.5%,5.2,-3.1,-36.4%
COc1cc2oc3ccc(C#Cc4ccc(N)cc4)cc3c(=O)c2cc1OC,11.2%,i,-15.8%,25.4,53.0,-37.1%
Cc1c(CCCl)c(Cl)n2c(nc3ccccc32)c1C#N,u,u,u,-5.6,-103.1*,-20.9%
COc1cccc(C(=O)NC2CC3CCC(C2)N3Cc2ccccc2)c1 (stereo not given),x,u,27.5%,-3.3,-107.7*,1.0%
Cc1sc2nc(SCCN(C)C)n(-c3ccccc3)c(=O)c2c1-c1ccc(F)cc1,-30.6%,u,3.1%,-14.7,-69.4*,-31.2%
Cc1ccc(NC(=O)Cn2c(=O)n(Cc3ccccc3)c(=O)c3c2c2cc(C)ccc2n3C)cc1,x,x,41.8%,13.6,x,15.7%
COc1ccc(OCC(O)CN2CCC(CN3C(=O)c4cccc5cccc(c45)C3=O)CC2)cc1 (stereo not given),u,u,u,-17.1,-14.4,-51.1%
CCCCCCCCCCCCCC(=O)N[C@H](CO)[C@H](O)c1ccc([N+](=O)[O-])cc1,10.1%,x,x,x,x,x
CC(C)=CC1C=C(C)C(C)C2C(=O)NNC(=O)C12 (stereo not given),11.3%,i,-2.1%,2.2,-96.6*,-34.3%
Cc1c(C(=O)N2CCC(C)CC2)c(S(=O)(=O)N2CCN(c3ccc(Cl)cc3)CC2)c(C)n1C,x,x,-14.1%,7.0,x,-2.2%
N#CCC(=O)N1CCN(Cc2ccc3c(c2)OCO3)CC1,x,i,-15.0%,2.7,2.0,1.58µM*
OCCN1CCN(CC(O)COCC2COc3ccccc3O2)CC1 (stereo not given),-8.0%,i,-7.1%,2.3,-17.0,-23.8%
ClCC(CNCc1ccccc1)c1ccccc1 (stereo not given),-4.9%,i,-2.7%,-29.4,-55.4*,-0.3%
COc1ccccc1N(Cc1ccccc1)S(=O)(=O)c1cccc(C(=O)NC2CC(C)(C)NC(C)(C)C2)c1,u,u,-15.3%,-23.1,-20.7,12.6µM*
CCOc1ccc(C(=O)Nc2ccccc2N2CCOCC2)cc1,-34.7%,i,9.4%,-11.0,13.4,-4.9%
SMILES,ATXN2 expr inh,S2 tox,TGFb SMAD3 inh,DRD3 agonist,DRD3 antagonist,HepG2 tox
O=C(NCC1CCCO1)c1ccc([N+](=O)[O-])o1 (stereo not given),0.0%,u,12.6µM*,0.2,9.7,-29.9%
CC(C)(C)c1ccc(OCC(=O)NCCN2CCCC2)cc1,-1.8%,i,-13.6%,0.3,-56.6*,-8.3%
Cc1c(NC(=O)c2ccc(-c3ccc(F)cc3)o2)cccc1-c1nc2ncccc2o1,-5.7%,i,-20.7%,-15.8,x,-0.4%
COc1ccc(NC(=O)CCN2CCCC(C)C2)cc1 (stereo not given),3.0%,i,3.4%,0.0,-74.5*,0.3%
COc1cc2c(cc1Cl)/C(=C\CCN(C)C)c1ccccc1S2,-36.6%,u,u,-57.6,-92.4*,-101.8%
CCC(=O)Nc1ccccc1-c1nnn(CC(=O)N2c3ccccc3CC2C)n1 (stereo not given),-2.5%,i,-0.8%,-11.1,-16.9,-4.8%
COc1ccc(CC2(CO)CCN(Cc3cnn(-c4ccccc4)c3)CC2)cc1,-17.5%,i,0.4%,-19.5,u,-24.0%
O=c1cc(O)c2c([nH]1)CCC2,x,x,13.5%,x,x,-3.7%
CCNC(=O)CC1C(=O)N(c2ccc(F)cc2)C(=O)N1Cc1ccc(OC)c(OC)c1 (stereo not given),8.9%,i,-29.2%,6.7,x,-11.3%
COc1ccc(C(CNC(=O)c2ccc(S(=O)(=O)N(C)C)cc2)N2CCCC2)cc1 (stereo not given),-4.6%,i,4.0%,-12.4,-7.7,-0.8%
N=C1SC(c2ccccc2)C(=O)N1c1ncc(Cc2ccccc2)s1 (stereo not given),u,u,u,-7.2,-56.2*,5.8%
CCOC(=O)C1CCN(CCC(=O)Nc2ccc(C)cc2)CC1,-2.7%,i,4.9%,-16.5,-1.3,4.6%
O=C(NNC1=C(C(=O)C(F)(F)F)CCC1)c1cccc(Cl)c1,u,u,u,5.9,98.4,10µM*

# Bioassay records as filed in PubChem BioAssay.
